# Reference: the supplement of paper PMC13380429
# Experiments:
# [1] = test system: Vero E6 infected with SARS-CoV-2; assay: morphology score (similarity to uninfected cells); higher = more like uninfected cells; conditions: 24 h
# [2] = test system: Vero E6 infected with SARS-CoV-2; assay: SARS-CoV-2 infection rate relative to infected DMSO; higher = more infection, active = 60 or less; conditions: 24 h
Compound,morphology score [1],SARS-CoV-2 infection rate [2]
CN(C)CC/C=C1/c2ccccc2COc2ccccc21 [doxepin] (10 µM),0.0537,105% (inactive)
C/C(=N\NC(=N)N)c1cc(NC(=O)CCCCCCCCC(=O)Nc2cc(/C(C)=N/NC(=N)N)cc(/C(C)=N/NC(=N)N)c2)cc(/C(C)=N/NC(=N)N)c1 [semapimod] (0.833333 µM),-0.352,115% (inactive)
CCOC(=O)Nc1ccc2c(c1)N(C(=O)CN(C)C)c1ccccc1CC2 [tiracizine] (10 µM),-0.162,111% (inactive)
CCCCOCCOc1nc(-c2ccc(C(=O)O)c(F)c2)sc1C (10 µM),-0.127,108% (inactive)
O=C(O[C@@H]1Cc2c(O)cc(O)cc2O[C@@H]1c1cc(O)c(O)c(O)c1)c1cc(O)c(O)c(O)c1 [epigallocatechin-gallate-(-)] (10 µM),0.156,100% (inactive)
O=C(CC(c1ccccc1)c1ccccc1)N1CCN(C(c2ccccc2)c2ccccc2)CC1 (10 µM),0.0825,102% (inactive)
CCNC(=O)C[C@@H]1N=C(c2ccc(Cl)cc2)c2cc(OC)ccc2-n2c(C)nnc21 (10 µM),-0.0652,106% (inactive)
COc1c(OCCCN2CCOCC2)ccc2c1N=C(NC(=O)c1cnc(N)nc1)N1CCN=C21 [copanlisib] (0.833333 µM),-0.0397,34% (active)
CC(=O)[C@@]1(O)CC[C@H]2[C@@H]3C=C(Cl)C4=CC(=O)[C@@H]5C[C@@H]5[C@]4(C)[C@H]3CC[C@@]21C (10 µM),0.204,109% (inactive)
NS(=O)(=O)c1cc(-c2nnn[nH]2)c(NCc2cccs2)cc1Cl [azosemide] (10 µM),0.286,98.5% (inactive)
O[C@@H](CN1CCC(Cc2ccc(F)cc2)CC1)c1ccc(Cl)cc1 (racemic) [eliprodil] (10 µM),0.218,87% (inactive)
OC[C@H]1O[C@@H](n2cnc3c(N[C@H]4CCC[C@@H]4O)ncnc32)[C@H](O)[C@@H]1O (10 µM),0.227,100% (inactive)
CC1(C)C(/C=C/C=C/C=C/C=C2\N(CCCCS(=O)(=O)O)c3ccc4ccccc4c3C2(C)C)=[N+](CCCCS(=O)(=O)[O-])c2ccc3ccccc3c21 [indocyanine-green] (10 µM),0.0305,109% (inactive)
O=c1c(-n2ccnn2)c[nH]n1-c1cc(N2CCOCC2)ncn1 [molidustat] (10 µM),0.0599,98.5% (inactive)
CC(C)(N)c1nc(-c2ccc(OC(F)(F)F)cc2)c[nH]1 (10 µM),0.0118,103% (inactive)
CCn1cc(C(=O)O)c(=O)c2cc3c(cc21)OCO3 [oxolinic-acid] (10 µM),0.162,96% (inactive)
C=CC(=O)Nc1cccc(Oc2nc(Nc3ccc(N4CCN(C)CC4)cc3OC)ncc2Cl)c1 (0.833333 µM),-0.0953,115% (inactive)
CCOC(=O)c1ccc(-c2ccc(OC(=O)N(C)Cc3cccc(-c4ccncc4)c3)cc2)cc1 (10 µM),0.0201,104% (inactive)
Cc1cc(O)c2c(=O)c3c(O)cc(O)c4c5c(O)cc(O)c6c(=O)c7c(O)cc(C)c8c1c2c(c34)c(c78)c65 [hypericin] (10 µM),-0.152,114% (inactive)
"O=[N+]([O-])c1ccc(O)c([N+](=O)[O-])c1 [2,4-dinitrophenol] (10 µM)",0.0596,97.5% (inactive)

Compound,morphology score [1],SARS-CoV-2 infection rate [2]
Nc1ccc(-c2ccc3ncc4ccc(=O)n(-c5cccc(C(F)(F)F)c5)c4c3c2)cn1 [torin-2] (10 µM),0.162,86.5% (inactive)
CN(C)CCCN1c2ccccc2Sc2ccc(C(F)(F)F)cc21 [triflupromazine] (10 µM),0.465,56% (active)
CCOC(=O)c1ncc2[nH]c3cccc(OC(C)C)c3c2c1C (10 µM),0.286,88.5% (inactive)
C[C@@]1(O)[C@H](O)[C@@H](CO)O[C@H]1n1cnc2c(NC3CCCC3)nc(Cl)nc21 (10 µM),0.0826,102% (inactive)
C[C@H](N)[C@H](O)c1cccc(O)c1 [metaraminol] (10 µM),-0.0578,104% (inactive)
CCC[C@@]1(CCc2ccccc2)CC(O)=C([C@H](CC)c2cccc(NS(=O)(=O)c3ccc(C(F)(F)F)cn3)c2)C(=O)O1 [tipranavir] (10 µM),0.183,94.5% (inactive)
CCOC(=O)c1c(C)[nH]c2ccc3c(c12)CN1CCc2cc(OC)ccc2C1O3 (stereo unspecified) (10 µM),0.729,28.5% (active)
C[C@H]1C[C@H]2[C@@H]3CCC4=CC(=O)C=C[C@]4(C)[C@@]3(Cl)[C@@H](O)C[C@]2(C)[C@@]1(O)C(=O)CO [beclomethasone] (10 µM),0.101,89.5% (inactive)
C[C@@H](Nc1cc(F)cc(F)c1)c1cc(C(=O)N(C)C)cc2c(=O)cc(N3CCOCC3)oc12 (10 µM),-0.225,122% (inactive)
CN1CCN(CCCN2c3ccccc3Sc3ccc(C(F)(F)F)cc32)CC1 [trifluoperazine] (0.833333 µM),0.156,96.5% (inactive)
CCOc1cc2ncc(C#N)c(Nc3ccc(OCc4ccccn4)c(Cl)c3)c2cc1NC(=O)/C=C/CN(C)C [neratinib] (10 µM),-0.265,102% (inactive)
CCCCOc1cc(CC2CNC(=O)N2)ccc1OC (stereo unspecified) (10 µM),0.429,86% (inactive)
COc1ccc2c(c1)C=C1Cn3c-2c(C2CCCCC2)c2ccc(cc23)C(=O)NS(=O)(=O)N(C)CCOCCN(C)C1=O (10 µM),0.153,97.5% (inactive)
CC(C)(C)c1ccc(S(=O)(=O)Nc2ccc(Cl)cc2C(=O)c2cc[n+]([O-])cc2)cc1 [vercirnon] (10 µM),0.0488,98.5% (inactive)
C[C@@H]1O[C@@H](O[C@@H]2[C@@H](O)[C@H](OCCc3ccc(O)c(O)c3)O[C@H](CO)[C@H]2OC(=O)/C=C/c2ccc(O)c(O)c2)[C@H](O)[C@H](O)[C@H]1O [verbascoside] (10 µM),0.0986,104% (inactive)
O=c1c2ccccc2oc2ccccc12 [xanthone] (10 µM),0.219,104% (inactive)
N=C(N)NC(=N)NCCc1ccccc1 [phenformin] (10 µM),0.0321,110% (inactive)
CN(C)/C=N/c1c(I)cc(I)c(CCC(=O)O)c1I [iopodic-acid] (10 µM),0.0727,104% (inactive)
CCC[C@H](NC(=O)[C@@H]1[C@H]2CCC[C@H]2CN1C(=O)[C@@H](NC(=O)[C@@H](NC(=O)c1cnccn1)C1CCCCC1)C(C)(C)C)C(=O)C(=O)NC1CC1 [telaprevir] (10 µM),0.229,106% (inactive)
N#Cc1cc(CN2CCC(Nc3ncnc4sc(Cl)cc34)CC2)ccc1F (10 µM),-0.299,116% (inactive)

Compound,morphology score [1],SARS-CoV-2 infection rate [2]
NS(=O)(=O)c1cc2c(cc1C(F)(F)F)NCNS2(=O)=O [hydroflumethiazide] (10 µM),0.112,112% (inactive)
NC(=S)N/N=C/c1coc2ccccc2c1=O.[Cl][Cu][Cl] (10 µM),-0.124,110% (inactive)
O=C(c1ccc(CN2CCOCC2)cc1)N1CCN(C2CC2)CC1 [bavisant] (10 µM),-0.0555,100% (inactive)
O=[N+]([O-])O[C@@H]1CO[C@H]2[C@@H]1OC[C@@H]2O [isosorbide-mononitrate] (10 µM),-0.103,110% (inactive)
CCOC(=O)OC(C)OC1=C(C(=O)Nc2ccccn2)N(C)S(=O)(=O)c2ccccc21 (stereo unspecified) [ampiroxicam] (10 µM),-0.00273,102% (inactive)
CC1(C)CCC(C)(C)c2cc(Cn3cccn3)c(/C=C/c3ccc(C(=O)O)cc3)cc21 [palovarotene] (10 µM),-0.127,108% (inactive)
O=C1c2ccccc2C(=O)C1c1ccc(Br)cc1 [bromindione] (10 µM),0.204,93.5% (inactive)
CCOC(=O)NNc1ccc(N(CC)CC(C)O)nn1 (stereo unspecified) [cadralazine] (10 µM),0.0865,108% (inactive)
COc1cccc(CCc2ccccc2OCC(CN(C)C)OC(=O)CCC(=O)O)c1 (stereo unspecified) [sarpogrelate] (10 µM),0.198,100% (inactive)
CC(=O)Nc1c(I)cc(I)c(C(=O)O)c1I [acetriazoic-acid] (10 µM),0.138,112% (inactive)
CCCN(CCC)C(=O)C1=Cc2ccc(-c3ccc(C(=O)N4CCCC4)cc3)cc2N=C(N)C1 [motolimod] (10 µM),0.14,93% (inactive)
O=C(O[C@@H]1Cc2c(O)cc(O)cc2O[C@@H]1c1ccc(O)c(O)c1)c1cc(O)c(O)c(O)c1 [epicatechin-gallate-(-)] (10 µM),0.106,100% (inactive)
C=C1C(=O)O[C@@H]2/C=C(\C)CC/C=C(\C)CC[C@@H]12 [costunolide] (10 µM),0.222,78.5% (inactive)
COc1ccc(S(=O)(=O)N(C(C)=O)c2ccccc2/C=C/c2cc[n+]([O-])cc2)cc1 (10 µM),-0.108,93.5% (inactive)
Nc1ccc(S(=O)(=O)Nc2ccc(Cl)nn2)cc1 [sulfachlorpyridazine] (10 µM),0.104,108% (inactive)
CCCNC(C)C(=O)Nc1ccccc1C (stereo unspecified) [prilocaine] (10 µM),-0.208,112% (inactive)
O=C1Cc2cc(CCN3CCN(c4nsc5ccccc45)CC3)c(Cl)cc2N1 [ziprasidone] (10 µM),0.328,100% (inactive)
CC#CCn1c(N2CCC[C@@H](N)C2)nc2c1c(=O)n(Cc1nc(C)c3ccccc3n1)c(=O)n2C [linagliptin] (10 µM),-0.0102,110% (inactive)
